PubChem BioAssay (NCATS)
Values without a mark were called inactive. Results filed as inconclusive are left out. Activity calls are given as the source filed them. Calls follow the shape of the dose curve; as a rule, active = well fitted curve in the direction sought with a large enough effect; inconclusive = small, poorly fitted or top-dose-only effect, or another doubt; inactive = no such curve, though single readings can be large; an effect the other way counts as inactive or inconclusive.

Target: Phospholipid hydroperoxide glutathione peroxidase GPX4 (Homo sapiens) (UniProt P36969)
Test: Primary qHTS Assay for Inhibitors of Recombinant Selenoprotein Glutathione Peroxidase 4 (GPX4) (AID 1845192); also: nearly all actives have a fitted effect of over 65% in size; also: potency is read from the fitted curve at half-maximal effect; as to activity change, negative = inhibition: % is scaled to controls: 0 for no effect and ±100 for the full control effect
Conditions: recombinant GPX4, GR-coupled NADPH fluorescence, 15 min; series mostly up to 50 µM; activity change, negative = inhibition: at the top concentration
How it was run: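 Steps: GPX4 plus compound, 30 min RT; add GR/GSH/NADPH master mix; start with cumene hydroperoxide; read 340/450 nm fluorescence at 0 and 15 min. Finals were 200 nM GPX4, 1 mM GSH, 0.5 mM CHP, 0.5 mM NADPH, 100 nM GR.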

Chain of Phospholipid hydroperoxide glutathione peroxidase GPX4 (Homo sapiens) (P36969 whole entry, looked up): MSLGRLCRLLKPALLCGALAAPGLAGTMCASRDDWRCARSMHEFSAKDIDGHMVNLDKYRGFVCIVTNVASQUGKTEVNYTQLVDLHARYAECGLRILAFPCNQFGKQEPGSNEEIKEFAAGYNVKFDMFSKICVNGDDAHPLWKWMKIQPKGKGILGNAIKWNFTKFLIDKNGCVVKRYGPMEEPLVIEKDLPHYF

Structure (SMILES)	Potency	activity change, negative = inhibition	outcome
CS(=O)(=O)c1ccc(-n2nc(C(F)(F)F)cc2-c2ccc(F)cc2)cc1	inactive		
CCNc1nc2c(ncn2[C@H]2C[C@H](O)[C@@H](CO)O2)c(=O)[nH]1	inactive		
O=C(Nc1ccc2c(c1)CCN(Cc1ncn[nH]1)C2)c1ccccc1-c1ccc(C(F)(F)F)cc1	inactive		
O=C(O)CCCC[C@@H]1CCSS1		-1.05%	
COC(=O)C1=C(C)NC(C)=C(C(=O)OC)C1c1cccc(NC(=O)NCCCN2CCC(c3cccc(OC)c3)CC2)c1	inactive		
C=CC(C)=C[C@@]1(C)SC(=O)C(C)=C1O		-6.6%	
CCNC(=O)[C@H]1O[C@@H](n2cnc3c(N)nc(NCCc4ccc(CCC(=O)O)cc4)nc32)[C@H](O)C1O (stereo not given in full)			inactive
O=C(Nc1ccc2[nH]ncc2c1)C1CCC1	inactive		
O=C1C(SCCO)=C(SCCO)C(=O)c2ccccc21			inactive
O=C1NC(=O)/C(=C/c2ccc(-c3ccc(F)cc3O)o2)S1			inactive
COc1ccc(/C=C/C(=O)Nc2ccccc2C(=O)O)cc1OC	inactive		
Nc1ccn([C@H]2O[C@H](CO)[C@@H](O)C2(F)F)c(=O)n1		2.77%	
CCN(CC)CCCCNc1ncc2cc(-c3c(Cl)cccc3Cl)c(NC(=O)NC(C)(C)C)nc2n1	7.18 µM (active)		
CCCCN(CC)c1nc(C)nc2c1c(C)cn2-c1c(C)cc(C)cc1C	inactive		
CCC(CO)Nc1nc(NCc2ccccc2)c2ncn(C(C)C)c2n1 (stereo not given)		-3.97%	
CN(CCCOc1ccc(Cc2ccccc2)cc1)CCC(=O)O	inactive		

Target: Luciferin 4-monooxygenase (Photinus pyralis) (UniProt P08659)
Test: Primary firefly luciferase (FLuc) qHTS assay for identification of artifact compounds. (AID 1845220); also: nearly all actives have a fitted effect of over 60% in size; also: potency is read from the fitted curve at half-maximal effect;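 as to activity change, negative = inhibition: plate controls were DMSO vehicle for no effect and no enzyme for full effect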
Conditions: purified firefly luciferase, luminescence, 5 min; series mostly up to 54.1 µM; activity change, negative = inhibition: at the top concentration
How it was run: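 D-luciferin and ATP (10 uM each, final) in Tris acetate buffer pH 7.6 were incubated with compounds for 15 min at room temperature. The reaction was started with 10 nM Photinus pyralis luciferase and luminescence read after 5 min. Percent inhibition was fitted to a 4-parameter Hill equation.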

Structure (SMILES)	outcome	activity change, negative = inhibition	Potency
CS(=O)(=O)c1ccc(-n2nc(C(F)(F)F)cc2-c2ccc(F)cc2)cc1	inactive		
O=[N+]([O-])c1ccc(CNc2nc(NCc3cccc(C(F)(F)F)c3)nc3nc[nH]c23)cc1		3.47%	
CCNc1nc2c(ncn2[C@H]2C[C@H](O)[C@@H](CO)O2)c(=O)[nH]1		-4.19%	
O=C(Nc1ccc2c(c1)CCN(Cc1ncn[nH]1)C2)c1ccccc1-c1ccc(C(F)(F)F)cc1	inactive		
COC(=O)C1=C(C)NC(C)=C(C(=O)OC)C1c1cccc(NC(=O)NCCCN2CCC(c3cccc(OC)c3)CC2)c1	inactive		
O=C(Nc1ccc2[nH]ncc2c1)C1CCC1		1.9%	
COc1ccc(/C=C/C(=O)Nc2ccccc2C(=O)O)cc1OC			3.01 µM (active)
CCN(CC)CCCCNc1ncc2cc(-c3c(Cl)cccc3Cl)c(NC(=O)NC(C)(C)C)nc2n1	inactive		
CCCCN(CC)c1nc(C)nc2c1c(C)cn2-c1c(C)cc(C)cc1C		1.08%	
CN(CCCOc1ccc(Cc2ccccc2)cc1)CCC(=O)O	inactive		

Test system: not listed separately
Test: Primary fluorescence-based thiol-reactive (MSTI) qHTS assay for identification of artifact compounds. (AID 1845221);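 also: thiol-reactive compounds lower the probe fluorescence signal; nearly all actives have a fitted effect of over 65% in size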
Conditions: MSTI thiol-reactivity probe, 1 h; series mostly up to 53.8 µM; activity change, negative = thiol reactive: at the top concentration
How it was run: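 In PBS pH 7.4 with 2% DMSO, each compound met 4 uM MSTI for one hour at ambient temperature, shielded from light, before fluorescence detection.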

Structure (SMILES)	activity change, negative = thiol reactive
CS(=O)(=O)c1ccc(-n2nc(C(F)(F)F)cc2-c2ccc(F)cc2)cc1	58.4%
O=[N+]([O-])c1ccc(CNc2nc(NCc3cccc(C(F)(F)F)c3)nc3nc[nH]c23)cc1	114%
CCNc1nc2c(ncn2[C@H]2C[C@H](O)[C@@H](CO)O2)c(=O)[nH]1	1.37%
O=C(Nc1ccc2c(c1)CCN(Cc1ncn[nH]1)C2)c1ccccc1-c1ccc(C(F)(F)F)cc1	261%
COC(=O)C1=C(C)NC(C)=C(C(=O)OC)C1c1cccc(NC(=O)NCCCN2CCC(c3cccc(OC)c3)CC2)c1	6.82%
O=C(Nc1ccc2[nH]ncc2c1)C1CCC1	1.44%
COc1ccc(/C=C/C(=O)Nc2ccccc2C(=O)O)cc1OC	122%
CCN(CC)CCCCNc1ncc2cc(-c3c(Cl)cccc3Cl)c(NC(=O)NC(C)(C)C)nc2n1	30.5%
CCCCN(CC)c1nc(C)nc2c1c(C)cn2-c1c(C)cc(C)cc1C	8.97%
CN(CCCOc1ccc(Cc2ccccc2)cc1)CCC(=O)O	13%

Test system: Nanoluciferase (engineered Oplophorus gracilirostris luciferase)
Test: Primary Nanoluciferase (NLuc) qHTS assay for identification of artifact compounds. (AID 1845222); also: potency is read from the fitted curve at half-maximal effect;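 as to activity, negative = inhibition: 0% = DMSO and -100% = no enzyme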
Conditions: NLuc-conditioned medium, Nano-Glo luminescence, 5 min; series mostly up to 54.1 µM; activity, negative = inhibition: at the top concentration
How it was run: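 Diluted conditioned medium from NLuc-expressing S16 cells treated with compounds for 15 min at room temperature, then Nano-Glo substrate added; luminescence read after 5 min. Percent inhibition versus no-enzyme and DMSO controls fitted to 4-parameter Hill equation.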

Structure (SMILES)	activity, negative = inhibition	Potency
CS(=O)(=O)c1ccc(-n2nc(C(F)(F)F)cc2-c2ccc(F)cc2)cc1	-1.22%	
O=[N+]([O-])c1ccc(CNc2nc(NCc3cccc(C(F)(F)F)c3)nc3nc[nH]c23)cc1	0%	
CCNc1nc2c(ncn2[C@H]2C[C@H](O)[C@@H](CO)O2)c(=O)[nH]1	3.18%	
O=C(Nc1ccc2c(c1)CCN(Cc1ncn[nH]1)C2)c1ccccc1-c1ccc(C(F)(F)F)cc1	-1.6%	
COC(=O)C1=C(C)NC(C)=C(C(=O)OC)C1c1cccc(NC(=O)NCCCN2CCC(c3cccc(OC)c3)CC2)c1	1.73%	
O=C(Nc1ccc2[nH]ncc2c1)C1CCC1	1.25%	
COc1ccc(/C=C/C(=O)Nc2ccccc2C(=O)O)cc1OC		21.3 µM (active)
CCN(CC)CCCCNc1ncc2cc(-c3c(Cl)cccc3Cl)c(NC(=O)NC(C)(C)C)nc2n1	0.751%	
CCCCN(CC)c1nc(C)nc2c1c(C)cn2-c1c(C)cc(C)cc1C	-0.249%	
CN(CCCOc1ccc(Cc2ccccc2)cc1)CCC(=O)O	1.33%	

Test system: not listed separately
Test: Primary redox qHTS assay for identification of artifact compounds. (AID 1845223);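 also: 0% = DMSO and 100% = reference compound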
Conditions: Amplex Red/HRP redox cycling with DTT, fluorescence; series mostly up to 53.8 µM; redox activity (% of DA3003): at the top concentration
How it was run: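 Redox-cycling detection via DTT (250 uM final) oxidation coupled to Amplex Red (25 uM)/HRP (250 mU/mL) in HBSS. 15 min preincubation plus 30 min after DTT, room temperature. Ex/Em 525/598 nm; 4-parameter Hill fit against DMSO and 10 uM DA3003.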

Structure (SMILES)	redox activity (% of DA3003)
CS(=O)(=O)c1ccc(-n2nc(C(F)(F)F)cc2-c2ccc(F)cc2)cc1	7.59%
O=[N+]([O-])c1ccc(CNc2nc(NCc3cccc(C(F)(F)F)c3)nc3nc[nH]c23)cc1	-2.35%
CCNc1nc2c(ncn2[C@H]2C[C@H](O)[C@@H](CO)O2)c(=O)[nH]1	-3.98%
O=C(Nc1ccc2c(c1)CCN(Cc1ncn[nH]1)C2)c1ccccc1-c1ccc(C(F)(F)F)cc1	16.7%
COC(=O)C1=C(C)NC(C)=C(C(=O)OC)C1c1cccc(NC(=O)NCCCN2CCC(c3cccc(OC)c3)CC2)c1	7.33%
O=C(Nc1ccc2[nH]ncc2c1)C1CCC1	-1.06%
COc1ccc(/C=C/C(=O)Nc2ccccc2C(=O)O)cc1OC	0.921%
CCN(CC)CCCCNc1ncc2cc(-c3c(Cl)cccc3Cl)c(NC(=O)NC(C)(C)C)nc2n1	8.42%
CCCCN(CC)c1nc(C)nc2c1c(C)cn2-c1c(C)cc(C)cc1C	16.7%
